The values that follow come from PubChem BioAssay (NCI).

Test systems include SR leukemia; RPMI-8226 leukemia; OVCAR-8 ovarian; OVCAR-5 ovarian; OVCAR-4 ovarian; SK-OV-3 ovarian; IGROV1 ovarian; OVCAR-3 ovarian; HS 578T breast; NCI/ADR-RES ovarian; T-47D breast; BT-549 breast; MDA-MB-435 melanoma; SW-620 colon; MCF7 breast; HCT-116 colon; HCC-2998 colon; KM12 colon.
What all share (assay): NCI-60 one-dose screen, 48 h (100 = growth as untreated, 0 = no growth, -100 = all killed)
What all share (conditions): 10 µM unless noted

About 83,000 compounds went through this panel and 20% of them were active in at least one assay; those are over-represented in the sample as a whole.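 The test compound was applied at a single concentration to cells in 96-well plates for 48 hours, and percent growth was recorded.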 Unmarked numbers belong to inactive results. Activity calls are given as the source filed them. Rule for the calls: active = growth percent below 10; inactive = the rest.

For the molecule `CCCCN1C(=O)/C(=c2\sc3n(c2=O)NC2C(N=3)N(CC)C(=O)N2CC)c2ccccc21` (configuration not stated), the growth in the assay on SR leukemia is 24.5%; in the assay on RPMI-8226 leukemia, 60.2%; with OVCAR-8 ovarian, 36.2%; in the assay on OVCAR-5 ovarian, 48.4%; in the assay on OVCAR-4 ovarian, 50.8%; with SK-OV-3 ovarian, 77.2%. For the same molecule, the growth in the assay on IGROV1 ovarian is 47%; in the assay with OVCAR-3 ovarian, 0.018% (active); in the assay with HS 578T breast, 40.2%; in the assay on NCI/ADR-RES ovarian, 20.5%; in the assay with T-47D breast, 18.7%; in the assay on BT-549 breast it was 73.4%. Besides, the growth with MDA-MB-435 melanoma is -41.6% (active); with SW-620 colon it was 36.2%; in the assay with MCF7 breast it was 25%; in the assay on HCT-116 colon it was 13.1%; in the assay on HCC-2998 colon, 64.1%; with KM12 colon, 20.3%.

Regarding `Cc1ccc(S(=O)(=O)n2cc(C3C(Cl)C(=O)N3c3ccc(N4CCOCC4=O)cc3)c3ccccc32)cc1` (configuration not stated), the growth is 24.6% in the assay with SR leukemia; 21.6% with RPMI-8226 leukemia; 55.5% with OVCAR-8 ovarian; 78.5% with OVCAR-5 ovarian; 52.4% with OVCAR-4 ovarian; 93.9% with SK-OV-3 ovarian. Besides, the growth is 72.6% in the assay on IGROV1 ovarian; 30.4% in the assay with OVCAR-3 ovarian; 41.8% with HS 578T breast; 32.6% in the assay on NCI/ADR-RES ovarian; 51% in the assay with T-47D breast; 48.3% in the assay with BT-549 breast. The growth with MDA-MB-435 melanoma is -21.2% (active); with SW-620 colon, 26.1%; with MCF7 breast it was 20.8%; in the assay with HCT-116 colon, 16.5%; with HCC-2998 colon it was 86.6%; with KM12 colon it was 85.6%.

`COc1cc(C(=O)C(=O)c2cc(OC)c(O)c(OC)c2)cc(OC)c1O`: the growth is 103% with SR leukemia; 91.3% in the assay with RPMI-8226 leukemia; 102% with OVCAR-8 ovarian; 97% with OVCAR-5 ovarian; 101% in the assay on OVCAR-4 ovarian; 103% in the assay on SK-OV-3 ovarian. In addition, the growth in the assay on IGROV1 ovarian is 117%; in the assay on OVCAR-3 ovarian it was 103%; in the assay on HS 578T breast it was 110%; in the assay on NCI/ADR-RES ovarian it was 101%; in the assay with T-47D breast, 98.1%; in the assay on BT-549 breast, 120%. Also, the growth is 103% in the assay on MDA-MB-435 melanoma; 105% in the assay with SW-620 colon; 96.5% with MCF7 breast; 104% in the assay on HCT-116 colon; 92.1% in the assay with HCC-2998 colon; 107% in the assay with KM12 colon.

With `c1ccc(CNc2ccc3nc(CCC4CCCCC4)[nH]c3c2)cc1`, the growth in the assay on SR leukemia is 80.8%; in the assay with RPMI-8226 leukemia, 47.9%; in the assay on OVCAR-8 ovarian, 72.3%; in the assay on OVCAR-5 ovarian, 63.4%; in the assay on OVCAR-4 ovarian, 47.5%; in the assay on SK-OV-3 ovarian, 86.8%. Also, the growth in the assay on IGROV1 ovarian was 53.5%; with OVCAR-3 ovarian it was 63.9%; in the assay with HS 578T breast it was 80.9%; in the assay with NCI/ADR-RES ovarian, 61.8%; with T-47D breast, 33.9%; in the assay on BT-549 breast it was 72.2%. In addition, the growth was 81.6% in the assay on MDA-MB-435 melanoma; 67.8% in the assay on SW-620 colon; 62% in the assay on MCF7 breast; 54.6% with HCT-116 colon; 45.8% with HCC-2998 colon; 66.7% with KM12 colon.

For `NC(=O)c1ccc(NC(=O)c2oc3ccccc3c2-c2cnn(-c3ccccc3)c2)cc1`, the growth with SR leukemia is 15.9% [50 µM]; with RPMI-8226 leukemia, 17.6% [50 µM]; in the assay with OVCAR-8 ovarian, 13.4% [50 µM]; with OVCAR-5 ovarian, -6.33% [50 µM] (active); with OVCAR-4 ovarian, -30.5% [50 µM] (active); in the assay on SK-OV-3 ovarian, 62.4% [50 µM]. In addition, the growth in the assay on IGROV1 ovarian was 10.6% [50 µM]; in the assay on OVCAR-3 ovarian, 1.08% [50 µM] (active); with HS 578T breast it was 5.15% [50 µM] (active); in the assay on NCI/ADR-RES ovarian, -3.84% [50 µM] (active); in the assay with T-47D breast it was 49.8% [50 µM]; in the assay with BT-549 breast, 22.2% [50 µM]. Besides, the growth in the assay on MDA-MB-435 melanoma was 37.7% [50 µM]; in the assay with SW-620 colon, 12.8% [50 µM]; in the assay on MCF7 breast, -1.73% [50 µM] (active); in the assay with HCT-116 colon it was 9.74% [50 µM] (active); in the assay with HCC-2998 colon it was 28.7% [50 µM]; in the assay on KM12 colon, 34.1% [50 µM].

For `Brc1ccc(-c2cnc3nonc3n2)cc1`, the growth in the assay on SR leukemia is 19.9%; in the assay on RPMI-8226 leukemia, 31.1%; in the assay with OVCAR-8 ovarian it was 80.5%; with OVCAR-5 ovarian it was 122%; in the assay on OVCAR-4 ovarian, 42.7%; with SK-OV-3 ovarian it was 110%. For the same molecule, the growth is 81.1% with IGROV1 ovarian; 9.13% (active) in the assay with OVCAR-3 ovarian; 87.3% with HS 578T breast; 79.7% in the assay with NCI/ADR-RES ovarian; 69.7% in the assay with T-47D breast; 115% in the assay on BT-549 breast. Moreover, the growth with MDA-MB-435 melanoma was 3.37% (active); with SW-620 colon, 77.6%; with MCF7 breast, 28.2%; with HCT-116 colon, 60%; in the assay with HCC-2998 colon, 91.3%; with KM12 colon, 78.2%.

`CC1CN=C(c2cccc(-c3ccc(-c4ccccc4)o3)c2)N1` (configuration not stated): the growth was -9.42% (active) with SR leukemia; -26.3% (active) with RPMI-8226 leukemia; 33.7% with OVCAR-8 ovarian; -5.49% (active) in the assay on OVCAR-5 ovarian; 43.1% in the assay with OVCAR-4 ovarian; 18.4% with SK-OV-3 ovarian. Also, the growth in the assay on IGROV1 ovarian is 31%; in the assay with OVCAR-3 ovarian, 10.6%; in the assay on HS 578T breast it was 17.4%; with NCI/ADR-RES ovarian, 28.3%; in the assay on T-47D breast, -31.8% (active); in the assay on BT-549 breast, 50.8%. For the same molecule, the growth in the assay with MDA-MB-435 melanoma was -75.8% (active); in the assay with SW-620 colon, -40.6% (active); in the assay on MCF7 breast, -57.2% (active); in the assay on HCT-116 colon it was -67.9% (active); in the assay with HCC-2998 colon, -65.4% (active); in the assay on KM12 colon, -8.35% (active).

`Nc1c(C(=O)Nc2ccccn2)sc2nc3c(cc12)C(O)CCC3` (configuration not stated): the growth with SR leukemia is 14.4%; in the assay with RPMI-8226 leukemia, 2.23% (active); with OVCAR-8 ovarian, 36.5%; in the assay with OVCAR-5 ovarian it was 46.7%; in the assay with OVCAR-4 ovarian it was 59.4%; with SK-OV-3 ovarian it was 17.4%. Moreover, the growth in the assay with IGROV1 ovarian was 47.9%; in the assay with OVCAR-3 ovarian it was -19.1% (active); in the assay on HS 578T breast, 6.09% (active); in the assay on NCI/ADR-RES ovarian it was 17.7%; in the assay with T-47D breast, 15%; in the assay on BT-549 breast, 58.2%. Further, the growth in the assay with MDA-MB-435 melanoma is -44.6% (active); in the assay with SW-620 colon it was 21.8%; in the assay with MCF7 breast, 13.2%; in the assay with HCT-116 colon it was 30.5%; in the assay with HCC-2998 colon, 70.7%; with KM12 colon it was 18.3%.

Consider `Cc1cc2nc(-c3c(-c4ccc(F)cc4)nc4sccn34)[nH]c2cc1C`, for which the growth with SR leukemia was 83.2%; in the assay on RPMI-8226 leukemia, 87.9%; with OVCAR-8 ovarian, 96%; with OVCAR-5 ovarian, 111%; in the assay on OVCAR-4 ovarian, 94.7%; in the assay with SK-OV-3 ovarian it was 94.9%. In addition, the growth in the assay with IGROV1 ovarian is 95.9%; in the assay with OVCAR-3 ovarian, 102%; with HS 578T breast, 103%; in the assay with NCI/ADR-RES ovarian it was 91.6%; in the assay with T-47D breast, 85.7%; in the assay with BT-549 breast, 109%. Also, the growth in the assay with MDA-MB-435 melanoma is 103%; with SW-620 colon it was 108%; in the assay on MCF7 breast, 91.6%; with HCT-116 colon it was 103%; in the assay on HCC-2998 colon it was 106%; in the assay with KM12 colon, 96.7%.
